Measured values reported in PubChem BioAssay (NCI).
This is part of a sample that, as a whole, favours compounds with a hit. Of some 83,000 tested, about 20% had one in any assay.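 Assay: single dose, 48 h. Readout: percent growth (0 = no net growth; negative = cell death). Active: <10.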 The source made the active and inactive calls.

How the values were obtained:
Test in all cases: NCI-60 one-dose screen, 48 h (100 = growth as untreated, 0 = no growth, -100 = all killed)
Conditions in all cases: 10 µM unless noted
[1] = tested on: DU-145 prostate
[2] = tested on: K-562 leukemia
[3] = tested on: MALME-3M melanoma
[4] = tested on: MDA-MB-231 breast
[5] = tested on: SF-268 CNS
[6] = tested on: SF-295 CNS
[7] = tested on: SF-539 CNS
[8] = tested on: UACC-257 melanoma
[9] = tested on: M14 melanoma
[10] = tested on: HCT-15 colon
[11] = tested on: HT29 colon
[12] = tested on: SNB-75 CNS
[13] = tested on: SNB-19 CNS
[14] = tested on: U251 CNS
[15] = tested on: PC-3 prostate
[16] = tested on: SK-MEL-5 melanoma
[17] = tested on: UACC-62 melanoma
[18] = tested on: LOX IMVI melanoma
[19] = tested on: SK-MEL-28 melanoma

Measured: growth

O=C(O)CCNS(=O)(=O)c1ccc(-c2ccccc2)cc1
inactive: [1] 127% | [2] 114% | [3] 112% | [4] 123% | [5] 115% | [6] 131% | [7] 108% | [8] 87.5% | [9] 104% | [10] 99.2% | [11] 110% | [12] 90.6% | [13] 102% | [14] 94.5% | [15] 89.6% | [16] 97.9% | [17] 96.7% | [18] 92.1% | [19] 94.3%

COc1cc(-c2n[nH]nc2-c2ccccn2)cc(OC)c1OC
inactive: [1] 112% | [2] 90.6% | [3] 90.5% | [4] 98.3% | [5] 114% | [6] 115% | [7] 104% | [9] 113% | [10] 76.8% | [11] 112% | [12] 88.1% | [13] 94.8% | [14] 106% | [15] 82.1% | [16] 102% | [17] 87.3% | [18] 98.5% | [19] 120%

O=C(NC1CCS(=O)(=O)C1)c1ccc(C(=O)c2ccccc2)cc1 (configuration not stated)
inactive: [1] 128% | [2] 108% | [3] 108% | [4] 124% | [5] 118% | [6] 99.6% | [7] 103% | [8] 82.7% | [9] 98.6% | [10] 101% | [11] 106% | [12] 90.9% | [13] 97.9% | [14] 90.1% | [15] 101% | [16] 110% | [17] 95.6% | [18] 95.6% | [19] 89.2%

Fc1ccc(-c2nn3c(-c4cc(C(F)(F)F)cc(C(F)(F)F)c4)nnc3s2)cc1
inactive: [1] 87.1% | [2] 68.8% | [3] 43.8% | [4] 39.5% | [5] 37.3% | [6] 38.4% | [7] 39.7% | [8] 76.7% | [9] 64.6% | [10] 89.7% | [11] 40.2% | [15] 39.2% | [16] 56% | [17] 53.3% | [18] 63.9% | [19] 72%
active: [13] 8.33% | [14] 4.98%

Nc1ccc(Oc2c(F)c(F)c(Oc3ccc(N)cc3)c(F)c2F)cc1
inactive: [1] 107% | [2] 93.3% | [3] 87.1% | [4] 109% | [5] 97.9% | [6] 103% | [7] 111% | [9] 99.1% | [10] 86.7% | [11] 108% | [12] 89.5% | [13] 94.8% | [14] 83.3% | [15] 84.4% | [16] 111% | [17] 90.9% | [18] 86.5% | [19] 115%
active: [8] 9.12%

O=C1/C(=C/c2ccccc2O)C(=S)SN1Cc1ccco1
inactive: [1] 103% | [2] 46.4% | [3] 106% | [4] 108% | [5] 105% | [6] 94.3% | [7] 97.4% | [8] 99.1% | [9] 99.8% | [10] 91.6% | [11] 87.6% | [12] 70.2% | [13] 111% | [15] 93.3% | [16] 95.8% | [17] 94.4% | [18] 34.7% | [19] 92%

CCc1ccc(-c2nc(SCC(=O)NC3CCCCC3)n[nH]2)cc1
inactive: [1] 102% | [2] 33.3% | [3] 88.2% | [4] 63.3% | [5] 82.6% | [6] 15.8% | [7] 92.9% | [9] 77.7% | [10] 88.6% | [11] 101% | [12] 85.4% | [13] 98.7% | [14] 89.3% | [15] 77.1% | [16] 61.5% | [17] 57.8% | [18] 67.8% | [19] 108%
active: [8] -1.69%

Clc1ccc2nc(CI)c(CI)nc2c1
inactive: [1] 86.1% | [3] 74.6% | [4] 74.4% | [5] 73.7% | [6] 88.8% | [7] 100% | [8] 86.2% | [9] 48.9% | [10] 27.1% | [11] 100% | [12] 96.6% | [13] 97.1% | [14] 71.7% | [15] 84.8% | [17] 81.9% | [18] 14.9% | [19] 113%
active: [2] -20.1%

NS(=O)(=O)c1ccc(N2CC(c3nc4ccccc4[nH]3)CC2=O)cc1 (configuration not stated)
inactive: [1] 109% | [2] 97.2% | [3] 92.9% | [4] 85.4% | [5] 96.1% | [6] 99.9% | [7] 96.6% | [8] 109% | [9] 96.9% | [10] 107% | [11] 97.8% | [12] 67.9% | [13] 101% | [14] 99.7% | [15] 90.8% | [16] 99.8% | [17] 97.4% | [18] 94.2% | [19] 103%

COc1cccc(-c2nc3cc(NC(=O)c4ccc(Cl)c(C#N)c4)ccc3o2)c1
inactive: [6] 25.3% | [10] 51.6% | [15] 14.4% | [17] 38.6% | [18] 21.9%
active: [1] 8.18% | [2] 8.47% | [3] -56.5% | [4] 8.99% | [5] -5.11% | [7] -70.7% | [8] 4.33% | [9] -82.7% | [11] -3.37% | [12] -2.82% | [13] 5.09% | [14] -12.9% | [16] 5.38% | [19] -7.87%

COc1ccc(CC(=O)Nc2nn3c(-c4cc(C(F)(F)F)cc(C(F)(F)F)c4)nnc3s2)cc1
active: [16] 2.85%
inactive: [1] 86% | [2] 62.4% | [3] 80.9% | [4] 88% | [5] 85.8% | [6] 66.1% | [7] 65.7% | [8] 58.2% | [9] 97% | [10] 62.4% | [11] 83.7% | [13] 70.1% | [14] 70.4% | [15] 84.8% | [17] 28.6% | [18] 52.3% | [19] 84.5%

C1=C(Cc2ccccc2)n2cnc3ncnc(c32)S1
inactive: [1] 27.3% | [2] 14.4% | [3] 68% | [4] 35.1% | [5] 71.9% | [6] 30% | [7] 43.2% | [8] 74.9% | [9] 13.2% | [10] 71.8% | [11] 55.7% | [12] 45.8% | [13] 94.1% | [14] 78.8% | [15] 78.2% | [16] 86.1% | [17] 54.5% | [19] 103%
active: [18] 9.31%

COc1ccc2cc(-c3nc4ccccc4[nH]3)c(=O)oc2c1
inactive: [1] 114% | [2] 96.8% | [3] 103% | [4] 104% | [5] 110% | [6] 105% | [7] 98.8% | [8] 45.9% | [9] 93.7% | [10] 94.2% | [11] 114% | [12] 126% | [13] 98.3% | [14] 93.5% | [15] 87.5% | [16] 94.8% | [17] 83.6% | [18] 80.4% | [19] 103%

O=C1Nc2ccc(Cl)cc2[C@@](C#CC2CC2)(C(F)(F)F)O1
inactive: [1] 104% | [2] 67.3% | [3] 93.4% | [4] 86.5% | [5] 117% | [6] 82% | [7] 104% | [8] 79.9% | [9] 86.2% | [10] 82.9% | [11] 86.6% | [12] 114% | [13] 103% | [14] 92% | [15] 92.9% | [16] 78% | [17] 70% | [18] 85.5% | [19] 109%

O=C(O)c1ccc(CNS(=O)(=O)c2ccc3ccccc3c2)cc1
inactive: [1] 93.7% | [2] 94.5% | [3] 93.7% | [4] 105% | [5] 96.2% | [6] 105% | [7] 106% | [8] 99.1% | [9] 103% | [10] 104% | [11] 102% | [12] 90.8% | [13] 104% | [14] 106% | [15] 104% | [16] 105% | [17] 102% | [19] 106%

O=C(/C=C/c1ccc([N+](=O)[O-])cc1)c1ccc2c3c(cccc13)CC2
inactive: [1] 38.7% | [2] 44.8% | [3] 79.7% | [4] 81.4% | [5] 80.9% | [7] 33.1% | [9] 95.3% | [10] 59.5% | [11] 77.2% | [12] 89% | [13] 82.6% | [14] 13.7% | [15] 52.9% | [16] 97.8% | [17] 80.2% | [18] 67.6% | [19] 63.9%
active: [6] -17.9% | [8] 3.27%

COc1ccc(NC(=O)c2ccc(-c3ccccc3)cc2)c(C(N)=O)c1
inactive: [1] 102% | [2] 92.5% | [3] 91.6% | [4] 91.3% | [5] 113% | [6] 99.3% | [7] 97.4% | [8] 102% | [9] 110% | [10] 97.1% | [11] 99.9% | [12] 112% | [13] 94.2% | [14] 98.4% | [15] 93.1% | [16] 101% | [17] 91.5% | [18] 96.6% | [19] 108%
